Experimental data from PubChem BioAssay AID1619 (SRMLSC, 2009).
About 830 (0.38%) of roughly 220,000 compounds were called active. These entries were drawn from the full list. Entries with a potency or affinity are not part of this list. Values without a mark were called inactive.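 How the source made its calls: active means compound inhibiting the enzyme by more than half at any dose during confirmatory dose-response retesting; inconclusive means strong single-dose inhibitors picked by rank but not retested; inactive means the rest.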

What follows are molecules tested against Leucine aminopeptidase (Plasmodium falciparum (isolate 3D7)) (UniProt Q8IL11) (assay: P. falciparum M17LAP inhibitors, primary screen, biochemical, fluorogenic H-Leu-NHMec substrate, 1536-well (AID 1619;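 further: plate controls were full reaction with DMSO carrier for no effect and no enzyme background for full effect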)). Conditions: recombinant M17LAP, H-Leu-NHMec fluorogenic kinetic assay; at 30 µM; active compounds read high.
Sequence of Leucine aminopeptidase (Plasmodium falciparum (isolate 3D7)) (Q8IL11 whole entry, looked up): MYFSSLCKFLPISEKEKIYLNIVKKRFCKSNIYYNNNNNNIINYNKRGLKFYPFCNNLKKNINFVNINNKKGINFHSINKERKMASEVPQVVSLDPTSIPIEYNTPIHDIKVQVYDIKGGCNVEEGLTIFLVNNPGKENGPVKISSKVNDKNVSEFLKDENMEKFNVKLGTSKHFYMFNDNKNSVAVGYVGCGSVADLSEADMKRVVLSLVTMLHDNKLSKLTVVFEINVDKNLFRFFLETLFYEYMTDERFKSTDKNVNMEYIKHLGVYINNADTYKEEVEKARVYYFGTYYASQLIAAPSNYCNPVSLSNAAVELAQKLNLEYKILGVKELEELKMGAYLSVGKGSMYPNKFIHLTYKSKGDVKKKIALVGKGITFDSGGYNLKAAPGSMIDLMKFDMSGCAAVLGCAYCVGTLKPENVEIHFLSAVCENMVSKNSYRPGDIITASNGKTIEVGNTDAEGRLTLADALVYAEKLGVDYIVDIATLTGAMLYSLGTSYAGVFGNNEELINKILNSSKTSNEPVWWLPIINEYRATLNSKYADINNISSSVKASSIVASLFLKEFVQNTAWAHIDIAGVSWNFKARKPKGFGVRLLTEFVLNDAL

Row | SMILES | inhibition
1 | O=C(NNC(=O)C1CC2CCC1C2)c1ccccc1 (centres undefined) | 17.8%
2 | O=C(NNC(=S)NC1CCCCC1)c1sc2ccccc2c1Cl | 13.2%
3 | CC(C)(C)c1ccc(/C=C2\Oc3cc(OC(=O)N4CCOCC4)ccc3C2=O)cc1 | -5.21%
4 | CCCC(C)NS(=O)(=O)c1ccc(OC)c(C)c1 (centres undefined) | 1.13%
5 | Cn1c(-c2ccc3ccccc3n2)nc2cnccc21 | 9.33%
6 | CCCNC(=O)C(=O)NCc1ccccn1 | -4.32%
7 | Cc1cc(NC(=O)CN2C(=O)NC3(CCCCCC3)C2=O)no1 | -1.33%
8 | O=C(CN1C(=O)NC2(CCCCC2)C1=O)Nc1ccccc1Cl | 30.3%
9 | Cc1ccc(NC(=O)NC(=O)CN2C(=O)NC3(CCCCCCC3)C2=O)c(C)c1 | 3.61%
10 | COc1ccccc1NC(=O)CN1C(=O)NC2(CCCCCCC2)C1=O | -0.01%
11 | Cc1ccc(NC(=O)CN2C(=O)NC3(CCC(C)CC3)C2=O)c(Cl)c1 (centres undefined) | 21%
12 | Cc1cc(NC(=O)CN2C(=O)NC3(CCCCC3)C2=O)no1 | -14.1%
13 | CCCNC(=O)c1cccc(NC(=O)C(C)C)c1 | -3.07%
14 | O=C(NC1CCCc2ccccc21)c1cccc(S(=O)(=O)N2CCOCC2)c1 (centres undefined) | 2.84%
15 | Cc1ccc(OCC(=O)Nc2sc3c(c2C#N)CCC3)cc1 | 4.24%
16 | CCc1onc(C)c1C(=O)Nc1cc(C)ccc1OC | 7.34%
17 | COc1ccc2c(c1)SCC/C2=C\CN1C(=O)CCC1=O | -6.21%
18 | Cn1c(NCCc2ccccc2)cc(=O)n(C)c1=O | 1.23%
19 | CCN(CC)C(=O)CSc1nc2ccc(NC(=O)CSc3nnc(N)s3)cc2s1 | 19.7%
20 | COc1ccc(NC(=O)CSc2nnc(N)s2)c([N+](=O)[O-])c1 | 8.5%
21 | CCc1nc(SCC(=O)Nc2ccc(OC)cc2[N+](=O)[O-])n[nH]1 | 11.8%
22 | CCN(CC)S(=O)(=O)c1cccc(NC(=O)CSc2nnc(N)s2)c1 | 2.68%
23 | Cc1ccc(NC(=O)CSc2nnc(N)s2)c([N+](=O)[O-])c1 | 26.8%
24 | COc1ccc(NC(=O)CSc2n[nH]c(N)n2)c([N+](=O)[O-])c1 | 56.1%

Row | SMILES | inhibition
25 | CCCCOC(=O)C(C#N)c1nc2ccccc2nc1N1CCN(Cc2ccc3c(c2)OCO3)CC1 (centres undefined) | -4.21%
26 | C/C(=N\NC(=O)c1ccc(CN2CCOCC2)cc1)c1ccc(NC(=O)c2ccccc2)cc1 | 4.99%
27 | COc1ccc(C2CC(c3ccccc3)=NN2C(=O)COC(=O)CNC(=O)c2ccccc2)cc1 (centres undefined) | -5.9%
28 | CCCCC(CC)C(=O)Nc1ccccc1C#N (centres undefined) | 2.15%
29 | CCOC(=O)C1CCCCN1Cc1cn[nH]c1-c1ccc(F)cc1F (centres undefined) | 0.93%
30 | CCOC(=O)NC1(Nc2cccc(Cl)c2)Oc2ccccc2O1 | 13.3%
31 | Cc1[nH]n(C(C)(C)C)c(=O)c1Sc1ccc(Cl)cc1 | -0.55%
32 | Cc1[nH]n(-c2ccccc2)c(=O)c1-c1ccc(Cl)cc1 | 14.5%
33 | O=C(CC1Oc2ccccc2NC1=O)NCc1ccccc1 (centres undefined) | 2.31%
34 | CC(=O)NCCc1nc2ccccc2n1CCOc1ccccc1C | -3.06%
35 | COCc1cc(=O)n2[nH]c(-c3cccc(Br)c3)cc2n1 | 6.67%
36 | COc1cc(/C=N/NC(=S)Nc2cccc(C(=O)O)c2)cc(OC)c1OC | 41%
37 | O=C(O)c1cccc(NC(=S)N/N=C/c2ccccn2)c1 | 26.1%
38 | COc1ccc(/C=N/NC(=S)Nc2cccc(C(=O)O)c2)cc1OC | 38.7%
39 | Cc1cccc(NC(=S)N/N=C/c2c[nH]c3ccccc23)c1 | 7.36%
40 | COc1cc(/C=N/NC(=S)Nc2cccc(C(=O)O)c2)ccc1O | 56.1%
41 | O=C(O)c1cccc(NC(=S)N/N=C/c2cccc(O)c2)c1 | 56.3%
42 | CCCCCCCCC(=O)N/N=C(\C)c1ccc(O)cc1O | 0.48%
43 | Cc1ccccc1OCCn1cc(/C(N)=N/O)c2ccccc21 | 3.74%
44 | CCO[C@@H]1OC(C(=O)N2CCOCC2)=C[C@H](c2coc3ccccc3c2=O)[C@H]1CCCO | -0.63%
45 | CC(=O)c1ccc(NC(=O)c2ccc(S(=O)(=O)c3ccccc3)cc2)cc1 | -3.53%
46 | O=C(CC(Nc1ccc(F)cc1)c1ccccc1)c1ccccc1 (centres undefined) | -9.06%
47 | O=C(CN(Cc1ccccc1)C(=O)c1ccco1)NCc1ccc(F)cc1 | 4.59%
48 | O=C(CSc1nc(-c2ccc(Cl)cc2)[nH]c(=O)n1)Nc1cccc(Cl)c1 | -10.8%

Row | SMILES | inhibition
49 | N#Cc1c(-c2ccccc2)nc(-c2ccccc2)[nH]c1=O | 5.14%
50 | Cc1cccc(NC(=O)CSc2nnc(-c3ccccc3)n2N)c1C | 1.89%
51 | COCc1cc(C)nc(SCC(=O)Nc2cccc(C)c2C)c1C#N | 6.16%
52 | N#Cc1c(N)nc(-c2ccccc2)nc1-c1ccccc1 | -4.62%
53 | O=C(CSc1nc(O)cc(=O)[nH]1)N1c2ccccc2Sc2ccccc21 | 39.5%
54 | O=C(CSc1ccc(Cl)cc1)Nc1cccc(-c2nnc(-c3ccco3)o2)c1 | 6.07%
55 | Cc1nc(SCC(=O)N2c3ccccc3Sc3ccccc32)n[nH]1 | 17.3%
56 | O=C(CCn1c(=O)oc2ccccc21)NC1=NCCS1 | 4.21%
57 | C(=C\c1ccccc1)/C=N/N1CCN(Cc2ccccc2)CC1 | 3.39%
58 | O=c1c2sccc2nc(SCc2cc(=O)n3ccccc3n2)n1Cc1ccccn1 | 18%
59 | O=C(CSc1ccc(Cl)cc1)Nn1cnnc1 | 8.97%
60 | N#CCCN1CCN(S(=O)(=O)c2ccc(S(=O)(=O)NC3CCCC3)cc2)CC1 | 5.82%
61 | O=C(Cn1nc2n(c1=O)-c1ccccc1SC2)N/N=C/c1cccnc1 | 3.98%
62 | COc1ccc(CN2C(=O)c3ccccc3C2=O)cc1C(=O)OC(C)C(=O)NC(N)=O (centres undefined) | -1.41%
63 | CC(SC(=S)N1CCCC1)C(=O)O (centres undefined) | -0.65%
64 | O=C(OCCN1CCOCC1)C(c1ccccc1)c1ccccc1 | -9.47%
65 | FC(F)(F)c1nnc2ccc(NCn3nnc4ccccc43)nn12 | 22.6%
66 | O=C(c1cnc2n(c1=O)CCS2)N(C1CCCCC1)C1CCCCC1 | 11.3%
67 | CC(C)C(C)(C#N)NC(=O)CSc1nc2scc(-c3ccc(F)cc3)c2c(=O)n1Cc1ccccc1 (centres undefined) | 11.3%
68 | COc1cccc(F)c1C(C[N+](=O)[O-])c1c(N)n(C)c(=O)n(C)c1=O (centres undefined) | 2.97%
69 | N#CCOc1nc(N2CCCC2)nc(N2CCCC2)n1 | 1.35%
70 | Cc1cc(OCC(=O)c2ccc(F)cc2)ccc1N1C(=O)CCC1=O | -4.66%
71 | O=C(/C=C/c1ccco1)Nc1cccnc1Cl | 5.61%
72 | O=C(/C=C/c1ccco1)Nc1ccccc1C(=O)O | 27.5%

Row | SMILES | inhibition
73 | CCN(CC)S(=O)(=O)c1cccc(C(=O)N/N=C/c2ccccc2OCC(=O)O)c1 | 13.9%
74 | COc1ccccc1NS(=O)(=O)c1cccc(C(=O)N/N=C/c2ccccc2OCC(=O)O)c1 | 16.5%
75 | O=C(O)c1cc(S(=O)(=O)Nc2ccc3oc(=O)sc3c2)ccc1O | 51.1%
76 | COCCOC(=O)c1c(C)oc2ccc(NS(=O)(=O)c3ccc(C(=O)O)cc3)cc12 | 32.9%
77 | COCCOC(=O)c1c(C)oc2ccc(NS(=O)(=O)c3ccc(C)cc3)cc12 | 2.98%
78 | COc1ccc(S(=O)(=O)Nc2ccc3oc(C)c(C(=O)O)c3c2)cc1 | 6.21%
79 | Cc1cc(C(=O)CN2C(=O)C(=O)N(Cc3ccccc3)C2=O)c(C)n1-c1ccc2c(c1)OCCO2 | -11.2%
80 | CC(C)c1nc(SCC(=O)Nc2c[nH]c(=O)[nH]c2=O)c2cnn(-c3ccccc3)c2n1 | -6%
81 | CC(=O)OCC(=O)Nc1ccccc1OC(F)F | -2.65%
82 | Cc1ccc(CNC(=O)C2CCCN(c3nc4ccsc4c(=O)s3)C2)cc1 (centres undefined) | -6.15%
83 | C#CCOCCOCCOCCNc1nc(N2CCN(C(=O)C([C@@H](C)CC)n3cc(C(N)CO)nn3)CC2)nc(N2CCN(C(=O)[C@H](CCC(=O)O)n3cc(C(N)CC(C)C)nn3)CC2)n1 (some centres undefined) | 2.95%
84 | O=C(N=C1c2ccccc2CN1c1ccc(F)c(F)c1)c1cccnc1 | 3.87%
85 | Cc1ccc(C(=O)Nc2c(C)cc(-c3ccc(Cl)cc3)oc2=O)cc1 | 2.9%
86 | CC1(CCc2ccccc2)NC(=S)N(c2ccccc2)N1 (centres undefined) | 10.2%
87 | CCCCCC(=O)NNC(=S)NC(=O)c1ccccc1[N+](=O)[O-] | 14.3%
88 | CCCCC(=O)NNC(=S)NC(=O)c1ccc([N+](=O)[O-])cc1 | 44.2%
89 | O=C(CNC(=S)NC(=O)c1cccc([N+](=O)[O-])c1)c1ccccc1 | -0.71%
90 | CCCC(=O)Nc1ccc(C(=O)NNC(=O)c2cccc([N+](=O)[O-])c2)cc1 | 4.12%
91 | CCCCC(=O)Nc1cccc(NC(=O)c2cccc([N+](=O)[O-])c2)c1 | 5.17%
92 | CCCCC(=O)NNC(=S)NC(=O)c1ccc(C)cc1 | 59.8%
93 | CCCCCCCC(=O)NNC(=O)c1ccc([N+](=O)[O-])cc1 | 1.27%
94 | Cc1cccc(NC(=S)NNC(=O)c2cccc([N+](=O)[O-])c2)c1 | 3.9%
